This is a sample that favours compounds with a hit; in the whole collection about 2.4% have one here.
Pol eta inh – DNA polymerase eta (human) inhibition; Q9Y253; recombinant Pol eta, fluorescent DNA replication assay; Potency, µM (top dose mostly 114 µM), for the others: at the highest dose activity change, negative = inhibition, most hits filed as inhibitors; 1.2% of 390,000 active; AID 588591; note: % is set by controls: 0 for no effect and ±100 for the full control effect
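Pol eta at 10 nM preincubated with compounds 15 min at room temperature; reaction started with fluorescent substrate (50 nM final) and read kinetically at 0 and 10 min.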
FEN1 inhibitor – blocks human flap endonuclease 1; Recombinant FEN1 flap cleavage, fluorescence, 15 min; P39748; Potency, µM (top dose mostly 114 µM), for the others: at the highest dose activity change, negative = inhibition, usual class: inhibitors; 0.35% of 390,000 active; note: % is set by controls: 0 for no effect and ±100 for the full control effect; nearly all actives have a fitted effect of over 65% in size
Target sequence (P39748 whole entry, looked up): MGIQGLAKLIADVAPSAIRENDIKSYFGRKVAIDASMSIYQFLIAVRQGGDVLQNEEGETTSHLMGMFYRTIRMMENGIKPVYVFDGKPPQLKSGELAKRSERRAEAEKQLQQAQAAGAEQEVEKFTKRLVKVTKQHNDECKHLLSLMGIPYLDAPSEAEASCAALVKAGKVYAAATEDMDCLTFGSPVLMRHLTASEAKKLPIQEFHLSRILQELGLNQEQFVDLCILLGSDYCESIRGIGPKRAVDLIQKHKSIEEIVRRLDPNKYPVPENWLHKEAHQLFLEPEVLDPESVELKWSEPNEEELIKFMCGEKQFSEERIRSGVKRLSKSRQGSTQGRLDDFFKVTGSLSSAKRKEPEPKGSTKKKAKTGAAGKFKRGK
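Reaction started by adding substrate (50 nM final) to 10 nM enzyme after 15 min room-temperature compound preincubation. Reads at 0 and 15 min, with data normalized and fitted to a four-parameter Hill equation.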
Pol kappa inh – inhibitors of human DNA polymerase kappa | 0.53% of 400,000 active | Potency, µM (doses to about 107 µM), for the others: at the highest dose activity, negative = inhibition, most hits filed as inhibitors | purified Pol kappa, fluorescent DNA synthesis assay, 10 min | AID 588579; note: % is set by controls: 0 for no effect and ±100 for the full control effect
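Inhibition of 10 nM Pol kappa is measured by a fluorescent read-out at 0 and 10 min following addition of 50 nM substrate (final), with a 15-min room-temperature compound preincubation.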
Pol iota inh – inhibitors of human DNA polymerase iota | Q9UNA4 | Pol iota fluorescent replication assay, 10 min | Potency, µM (doses to about 115 µM), inactives show at the highest dose activity, negative = inhibition, usual class: inhibitors | 1% of 390,000 active
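Pol iota at 10 nM preincubated 15 min with compounds at room temperature; reaction started with fluorescent substrate, 50 nM final. Fluorescence read kinetically at 0 and 10 min; buffer-only wells as negative control.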
POLB inh – inhibitors of human DNA polymerase beta. 1.3% of 340,000 active. Potency, µM (doses to about 114 µM), inactives show at the top dose activity change, negative = inhibition, actives largely listed as inhibitors. Pol beta primer extension/strand displacement, fluorescence kinetic. P06746; note: % is set by controls: 0 for no effect and ±100 for the full control effect
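Homogeneous kinetic assay of primer extension and strand displacement by 10 nM Pol beta, preincubated 15 min at room temperature with compound before 50 nM substrate (final) was added. Read at 0 and 10 min; four-parameter Hill fit.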
WRN inhibitor – WRN helicase (human) inhibition; WRN helicase unwinding, fluorescent forked duplex, kinetic; Potency, µM (doses to about 114 µM), inactives show at the highest dose activity change, negative = inhibition, hits mostly inhibitors; AID 651768; 0.46% of 360,000 active; note: % is set by controls: 0 for no effect and ±100 for the full control effect; nearly all actives have a fitted effect of over 55% in size
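Enzyme (20 nM final) and test compound sit together 15 min at room temperature before substrate addition. Substrate is a single-forked duplex oligonucleotide (100 nM) labelled with fluorophore and quencher, with 2 mM ATP; helicase unwinding raises red fluorescence, read kinetically.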
TbPGK inh – validation of Trypanosoma brucei phosphoglycerate kinase inhibitors | shares compounds with Pol kappa inh | Potency, µM (titrated, usually from 57.5 µM), for inactives: top-dose activity change, negative = inhibition, actives largely listed as inhibitors | 79% of 500 active | AID 686980 | TbPGK coupled GAPDH assay, Kinase-Glo luminescence; note: % is set by controls: 0 for no effect and ±100 for the full control effect; nearly all actives have a fitted effect of over 65% in size
POLI cherry-pick – Inhibitors of human DNA polymerase iota, confirmation. shares compounds with Pol kappa inh. Pol iota primer extension, TAMRA/BHQ fluorescence. Potency, µM, hits mostly inhibitors. 77% of 1,500 active
* marks the source's active call; other numbers are inactive results; ? = inconclusive; . = no result shown; [ ] = remark or other dose. Calls come from the whole dose curve; as a rule, active = well fitted curve in the direction sought with a large enough effect; inconclusive = small, poorly fitted or top-dose-only effect, or another doubt; inactive = no such curve, though single readings can be large; an effect the other way counts as inactive or inconclusive. Potency is the fitted concentration of half-maximal effect.

SMILES | Pol eta inh | FEN1 inhibitor | Pol kappa inh | Pol iota inh | POLB inh | WRN inhibitor | TbPGK inh | others
COc1cccc(-c2nc(CSCC(=O)NCCc3ccc(Cl)cc3)c(C)o2)c1 | -15% | -12% | -18% | -12% | -8% | . | .
Cc1nc(N2N=C(c3ccc(Cl)cc3)CC2c2ccco2)sc1C(=O)N(C)C (configuration not stated) | -16% | 5% | -6% | 22% | ? | -7% | .
CCCSc1ccc2nc(-c3ccccc3)cn2c1 | -12% | -22% | -28% | -12% | 0% | -31% | 18µM*
Cc1csc(N=Nc2ccc(N(C)C)cc2)[n+]1[O-] | ? | . | . | . | . | -32% | 13µM*
O=C(/C=C/c1ccc([N+](=O)[O-])cc1)Oc1ccc(/C=N/NC(=O)c2ccncc2)cc1 | ? | ? | 22µM* | 79µM* | -2% | -13%[11.6 µM] | . | POLI cherry-pick=?
COc1cccc(/C=N/Nc2ncccc2[N+](=O)[O-])c1OC | -8% | 1% | -9% | 38% | -22% | -5% | 16µM*
CCc1ccc(C(=O)c2cn(CC(=O)Nc3ccc4c(c3)OCO4)c3cc(OC)c(OC)cc3c2=O)cc1 | 79µM* | -1% | 5% | 52% | 6.3µM* | . | . | POLI cherry-pick=42*
Cc1cccc(C(=O)NC(=S)Nc2cccc3nc(C)ccc23)c1 | ? | -5% | -8% | 32µM* | 25µM* | -33% | . | POLI cherry-pick=?
O=C(N/N=C/c1cccc([N+](=O)[O-])c1)c1cc2c(ccc3ccccc32)o1 | ? | -12% | 0% | ? | 20% | -9% | . | POLI cherry-pick=47*
CCCCCCc1cc2cc(-c3nnc(-c4cc(OC)c(OC)c(OC)c4)o3)c(=O)oc2cc1O | ? | -22% | -9% | 6% | 8% | -10% | .
COc1cc(F)ccc1-c1csc(C(O)c2ccc(F)cc2)n1 (configuration not stated) | . | . | . | . | . | -10% | .
Cc1cnc(CNc2nc(-c3ccc(C(=O)N(C)C)cc3)nc3ccccc23)cn1 | . | . | -2%[60.1 µM] | . | . | . | .
COc1ccc(-c2nc3sc(CCNC(=O)C(=O)Nc4cccc(NC(C)=O)c4)c(C)n3n2)cc1 | ? | 2% | -1%[60.1 µM] | 4% | 13µM* | . | . | POLI cherry-pick=?
Cn1cc(Br)c(C(=O)Nc2sc3c(c2C#N)CCC3)n1 | -9% | -1% | -9% | 107% | 1% | -23% | .
O=C(NCCCN1CCC(Cc2ccccc2)CC1)c1ccc(CS(=O)c2ccccc2Cl)o1 (configuration not stated) | -7% | . | . | . | . | 3% | .
COCCNC(=O)/C(C#N)=C/c1cccc(/C=C(\C#N)C(=O)NCCOC)c1 | -10% | 1% | -7% | 116% | -1% | -3% | .
COCCNC(=O)/C(C#N)=C/c1ccc(O)cc1 | -4% | 20% | 4% | 20% | 1% | -9% | 16µM*
CCOC(=O)c1noc2ncn(CC(=O)Nc3ccc(F)cc3Cl)c(=O)c12 | -7% | 2% | 0%[60.1 µM] | -6% | -30% | . | .
O=C(O)c1ccc(N/N=C/c2ccc(-c3cc(Cl)ccc3Cl)o2)cc1 | 79µM* | 79µM* | -13% | ? | ? | -31% | . | POLI cherry-pick=?
CCCCCN1C(C(=O)c2ccccc2)=C(NC(=O)c2ccc(OC)cc2)c2ccccc2S1(=O)=O | -2% | -11% | -8% | -10% | -3% | . | .
O=C(CCSCc1cnn(-c2ccccc2)c1-n1cccc1)NCc1ccc(Cl)cc1 | 4% | 3% | -11% | 41% | 4% | . | .
CCOc1ccccc1NC(=O)N1CC(CC)Oc2ccccc21 (configuration not stated) | -6% | 24% | -1% | 30% | 3% | . | .
O=C(/C=C/c1ccco1)N1CCc2ccccc21 | -7% | 2% | 0% | -27% | ? | -2% | 16µM*
COc1ccc(-c2cc3c(nn2)-c2ccccc2C3=O)cc1 | -21% | 1% | -3% | 187% | 37% | -4% | 4.6µM*
COc1ccc([N+](=O)[O-])cc1NC(=S)NC(C)=O | -19% | 1% | -3% | 30% | 8% | 3% | .
SMILES | Pol eta inh | FEN1 inhibitor | Pol kappa inh | Pol iota inh | POLB inh | WRN inhibitor | TbPGK inh | others
O=C(CSCc1cnn(-c2ccccc2)c1-n1cccc1)NCc1ccccc1F | -14% | 12% | -20% | 6% | -5% | . | .
Cc1cccc(NC(=O)c2cc3c(=O)n4ccccc4nc3s2)c1 | 45µM* | ? | 1% | ? | 7.1µM* | ? | . | POLI cherry-pick=67*
COc1cc(Nc2nc3c(S(=O)(=O)c4cccc(Cl)c4)nnn3c3ccsc23)cc(OC)c1 | -17% | 20% | 4% | 10% | 4% | . | .
CCCCC[C@H](O)/C=C/[C@@H]1[C@@H](C/C=C\CCCC(=O)OC)[C@@H](O)C[C@H]1O | ? | ? | -10% | 1.3µM* | 24% | 12% | 4%
C=CCn1c(COc2ccccc2-c2ccccc2)nnc1SCC(=O)NC(=O)NCc1ccco1 | -10% | 6% | -5% | ? | -15% | 1% | .
CCc1c(C)sc2c1CCN(C(=O)Nc1ccc(F)c(Cl)c1)C2c1ccc(F)cc1 (configuration not stated) | -20% | 15% | -1%[60.1 µM] | ? | -8% | . | .
Cc1cc(C)c2cc3c(N)c(C(=O)Nc4c(C)[nH]c(=O)[nH]c4=O)sc3nc2c1 | 45µM* | ? | -20% | ? | ? | ? | . | POLI cherry-pick=?
Cc1ccc(S(=O)(=O)N2C[C@H]3[C@H]4C(=O)N(C)C(=O)[C@H]4CC(=O)[C@H]3[C@@H]2c2ccccc2Cl)cc1 | . | . | . | . | . | -1% | .
CN(C)CCN(Cc1ccco1)S(=O)(=O)c1cc2c(cc1Cl)NC(=O)CO2 | 13% | -4% | -8%[60.1 µM] | -10% | -19% | . | .
CCCCNc1cc(NC2CCCCC2)c2c3c(onc13)-c1ccccc1C2=O | 71µM* | 4% | -7% | ? | ? | . | . | POLI cherry-pick=60*
CC(=O)Nc1ccc(S(=O)(=O)N2CCNC(=O)C2)cc1 | -12% | -1% | -16% | 91% | . | -6% | .
OCC1O[C@H](Oc2ccc(O)cc2)C(O)C(O)C1O (some centres not stated) | . | . | -3%[60.1 µM] | . | . | . | .
O=C1NC(=O)/C(=C\c2ccc(OCc3cccc(C(=O)O)c3)c(Cl)c2)N1 | -13% | 4% | -4% | 81% | -1% | -27% | .
CN(C)c1ccc(Nc2nc(N)c3ccccc3n2)cc1 | -8% | -6% | -28% | 6% | -3% | -7%[57.1 µM] | 13µM*
CCOc1ccccc1C(=O)NCc1ccc2c(c1)CCN2C(=O)c1ccccc1 | -16% | -17% | 0%[60.1 µM] | -1% | 4% | . | .
COc1ccc(S(=O)(=O)Nc2ccc3oc4c(c3c2)C(=O)CC(C)(C)C4)cc1 | -2% | 6% | -5% | -15% | -17% | . | .
